High-throughput results deposited in PubChem BioAssay by National Center for Advancing Translational Sciences (NCATS).
A selection: hits, their analogues and other compounds. The true share with any hit is near 6.5%.
HT1080 IDH1KD tx: qHTS for induction of synthetic lethality in tumor cells producing 2HG: qHTS for the HT-1080-IDH1KD cell line. Potency, µM (doses to about 46.1 µM), inactives show top-dose activity, negative = toxicity, usual class: cytotoxic. HT-1080 IDH1 knockdown viability, ATP luminescence, 48 h. 2% of 360,000 active. AID 686971, 2013;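 also: potency is read from the fitted curve at half-maximal effect; 0% = DMSO wells and -100% = cell-free medium wells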
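Luminescent ATP read-out (CellTiter-Glo, 10 min at room temperature) after 48 h compound exposure at 37 °C gave viability of IDH1-knockdown HT-1080 cells. Activity was normalised to DMSO and cell-free wells, then fitted as concentration-response curves.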
Giardia killer: Small Molecules that selectively kill Giardia lamblia: qHTS; Giardia lamblia trophozoite viability; activity change, % at 7.66 µM, hits read low; 0.15% of 340,000 active; AID 540267, 2011; in the data active = activity change below about -80%; inconclusive = between about -30% and that limit;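 also: parasites exposed to compound for two days anaerobically before the ATP read; % is scaled to controls: 0 for no effect and ±100 for the full control effect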
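Each well holds 100 Giardia trophozoites and compound. After two days (48 hrs) at 37 deg C in anaerobic conditions, ATP is quantified by luminescence.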
HepG2 tox: qHTS for Inhibitors of TGF-b: Cytotox Counterscreen; HepG2 CAGA-GFP viability, ATP luminescence, 18 h; Potency, µM (titrated, usually from 46.1 µM), without a hit: at the highest dose activity change, negative = cytotoxicity, hits mostly cytotoxic; 0.76% of 410,000 active; AID 588856, 2011; also: potency is read from the fitted curve at half-maximal effect
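CellTiter-Glo luminescence gave cytotoxicity after 18 hours at 37 degrees C. The cells were HepG2 CAGA-GFP in 1% FBS DMEM, stimulated with 500 pg/mL TGF-beta after compound addition. %Activity was normalised to no-cell wells (complete cell-killing) and DMSO (no toxicity), and curves were fitted and classified.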
HT1080-NT tox: qHTS for induction of synthetic lethality in tumor cells producing 2HG: qHTS for the HT-1080-NT fibrosarcoma cell line; HT-1080-NT fibrosarcoma viability, CellTiter-Glo ATP luminescence, 48 h; 1.6% of 360,000 active; AID 686970, 2013; Potency, µM (titrated, usually from 46.1 µM), without a hit: top-dose activity, negative = less viability, usual class: cytotoxic;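 also: NT is the 2HG producing partner of a matched IDH1 knockdown line; potency is read from the fitted curve at half-maximal effect; 0% = DMSO-treated cells and -100% = media-only wells without cells; nearly all actives have a fitted effect of over 55% in size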
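Compounds were tested in concentration-response format on HT-1080-NT cells for 48 hours at 37 degrees C. Cell viability came from CellTiter-Glo luminescence; curves were classified by r2, response magnitude and activity.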
IL1B secr inh: qHTS for Inhibitors of Inflammasome Signaling: IL-1-beta AlphaLISA Primary Screen; activity change, % at 57.5 µM; 4.7% of 360,000 active; AID 743279, 2014; THP-1 LPS/ATP IL-1B secretion, AlphaLISA, 16 h; stronger effect = lower value; in the data active = activity change below about -50%; inconclusive = mostly about -30% to -49%; also: % is scaled to controls: 0 for no effect and ±100 for the full control effect
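THP-1 cells pretreated 1 hr with compounds (up to 57.5 uM final), then stimulated with LPS (250 ng/mL final) plus ATP (1.25 mM final); secreted IL-1B measured by AlphaLISA after 16 hr, decreased signal indicating inhibition.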
TGFb SMAD3 inh: qHTS for Inhibitors of TGF-b. 1.2% of 410,000 active. Potency, µM (series often up to 46.1 µM), for the others: top-dose activity, negative = inhibition, usual class: inhibitors. HepG2 CAGA-GFP TGF-b/SMAD3 reporter, GFP fluorescence, 18 h; TGF-beta stimulated, 500 pg/mL final; also: potency is read from the fitted curve at half-maximal effect; % is scaled to controls: 0 for no effect and ±100 for the full control effect; nearly all actives have a fitted effect of over 65% in size
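Inhibition was scored as loss of TGF-beta-induced (500 pg/mL final, 18 hours, 37 degrees C) GFP in HEPG2 cells carrying a CAGA-GFP reporter, in DMEM with 1% FBS. Well GFP was summed per cell; Activity was normalised to unstimulated and stimulated DMSO wells, then concentration-response fitting.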
Numbers without * were called inactive; u = inconclusive; x = no result given. Unless noted, calls follow the shape of the dose curve; as a rule, active = well fitted curve in the direction sought with a large enough effect; inconclusive = small, poorly fitted or top-dose-only effect, or another doubt; inactive = no such curve, though single readings can be large; an effect the other way counts as inactive or inconclusive.

SMILES	HT1080 IDH1KD tx	Giardia killer	HepG2 tox	HT1080-NT tox	IL1B secr inh	TGFb SMAD3 inh
CCN(CC)CCN(Cc1cc2cccc(C)c2[nH]c1=O)C(=S)Nc1ccccc1	-20%	12	-38%	-11%	-80*	-1%
COc1cccc(/C=C2\SC(=S)N(C(C)C(=O)NC3C=CS(=O)(=O)C3)C2=O)c1 (configuration not stated)	u	u	-27%	-29%	u	-5%
CC(C)[C@H](CO)Nc1nc(NCc2ccc(S(N)(=O)=O)cc2)c2ncn(C(C)C)c2n1	u	-15	-1%	u	-103*	u
C=CCNC(=O)/C(C#N)=C\c1cc(Cl)c(OCC)c(OC)c1	u	-1	-29%	u	-91*	-22%
CCOc1ccccc1Nc1sc(C(=O)c2ccccc2)c(N)c1C(=O)Nc1ccc(F)cc1	x	x	-33%	x	x	14µM*
CC(C)(C)OC(=O)[C@H](Cc1ccccc1)NC(=O)c1[nH]cnc1C(=O)N[C@@H](Cc1ccccc1)C(=O)OCc1ccccc1	-17%	14	-5%	-16%	0	u
COc1ccc2[nH]c3c(N4CC(C)OC(C)C4)ncnc3c2c1 (configuration not stated)	-2%	-1	-1%	-15%	-17	0%
O=C(Nc1ccc2c(c1)OCO2)c1ccc(S(=O)(=O)N2CCCC2)cc1	-1%	-10	-1%	12%	-15	10%
Cc1ccc(C(=O)OCC(=O)NC(=O)NCc2ccccc2)cc1C	2%	3	1%	1%	8	8%
CC(=O)c1ccc(NC(=S)N2CCN(c3ccccn3)CC2)cc1	-4%	0	9%	-2%	17	18%
N#Cc1c(N)n(CCOC(=O)c2cccc([N+](=O)[O-])c2)c2nc3ccccc3nc12	-8%	-5	-17%	-20%	-5	2%
Cc1cc(C)c2cc(CN(Cc3cccnc3)C(=O)c3ccc(F)cc3)c(Cl)nc2c1	u	31	1%	u	u	-11%
S=C(Nc1ccccc1)N1CCC(Cc2ccccc2)CC1	u	-14	5%	u	-69*	-18%
C/C(CC(=O)NCCCN1CCOCC1)=N\NC(=O)COc1ccc(C)cc1	-1%	17	2%	0%	-8	0%
CCOC(=O)c1c(C)oc2ncnc(N3CCN(c4ccc(C)cc4C)CC3)c12	x	x	-21%	x	x	u
CC(C)=C[C@H]1C[C@H](C)[C@H]2CC[C@H](C)c3c(O[C@@H]4OC[C@@H](O)[C@H](O)C4O)c(O)c(C)c1c32 (some centres not stated)	u	-7	22µM*	u	-74*	u
O=C(Nc1nccs1)C(Br)C(Br)c1ccccc1 (configuration not stated)	u	-8	-22%	-4%	-86*	0%
O=[N+]([O-])c1ccc(/C=N/Nc2ccnc3cc(Cl)ccc23)o1	u	u	20µM*	u	-94*	u
CC(C)c1csc(CN2CCN(Cc3ccc(F)cc3)C(CCO)C2)n1 (configuration not stated)	-11%	8	10%	-16%	0	3.5µM*
O=C(CCCSc1nc2ccccc2[nH]1)Nc1nnc(-c2ccccc2)o1	-4%	-12	-39%	-11%	22	u
O=C(Nc1cccc(S(=O)(=O)N2CCOCC2)c1)c1ccc(Cl)nc1	0%	19	-12%	-9%	26	u
Cc1ccccc1NC1=C/C(=N\S(=O)(=O)c2cccs2)c2ccccc2C1=O	7.3µM*	-23	3.2µM*	5.8µM*	-94*	u
CN(C)CCNc1ncnc2oc(-c3ccccc3)c(-c3ccccc3)c12	-3%	41	-33%	-6%	-70*	6%
COC(=O)c1cccc(NC(=O)CCNC(=O)c2ccco2)c1	-8%	0	-5%	-4%	-101*	22%
COCc1cc(CN2CCCC(C(=O)c3cccc(C(F)(F)F)c3)C2)ccc1OC (configuration not stated)	9%	-9	-40%	4%	-8	u
SMILES	HT1080 IDH1KD tx	Giardia killer	HepG2 tox	HT1080-NT tox	IL1B secr inh	TGFb SMAD3 inh
CCC(C)c1ccccc1NC(=O)CN(C)CCOc1ccc(Cl)cc1 (configuration not stated)	u	2	8%	u	-77*	0%
COCCN(C(=O)COC(=O)CCOc1cc(C)ccc1C)c1c(N)n(Cc2ccccc2)c(=O)[nH]c1=O	20%	-9	7%	6%	0	3%
CCc1ccc(NC(=O)CSc2nc3n[nH]c(C)c3c(=N)n2-c2ccc(C)cc2)cc1	x	x	-50%	x	x	0%
COc1cccc(/C=C2\SC(=O)N(CC(=O)NC3C=CS(=O)(=O)C3)C2=O)c1 (configuration not stated)	-3%	-11	-40%	-10%	-99*	-8%
O=C(/C=C/C=C/c1ccccc1)CC1(O)C(=O)N(CCc2ccccc2)c2ccccc21 (configuration not stated)	-14%	2	-95%	-1%	-100*	u
CCCOC(=O)CCn1c(=S)oc2ccccc21	0%	4	16%	1%	5	0%
C[C@@H]1CCCCO[C@@H](CN(C)Cc2ccc(Cl)c(Cl)c2)[C@@H](C)CN([C@H](C)CO)C(=O)c2cc(NC(=O)CCC(F)(F)F)ccc2O1	u	x	-25%	u	-5	u
CC(=O)Nc1ccc(NC(=O)c2ccc(Cl)c(S(=O)(=O)N3CCc4ccccc43)c2)cc1	2%	9	1%	-7%	20	0%
C[C@H](CO)N1C[C@H](C)[C@@H](CN(C)C(=O)NC2CCCCC2)Oc2c(NC(=O)Nc3ccc(C(F)(F)F)cc3)cccc2C1=O	u	12	-41%	u	-6	14µM*
Cc1ccc(C(=O)OCC(=O)N(C)c2ccccc2)c(C)c1	6%	1	-17%	10%	u	-23%
NC1=NC[C@H](c2ccccc2)N1CC1CCCCC1	5%	-3	-6%	-19%	-54*	-15%
O=C(CSc1nc2ccccc2c(=O)n1CCCN1CCOCC1)Nc1ccc(Br)cc1	13µM*	-2	-20%	u	-28	-4%
COc1ccccc1C(=O)NC(=O)COC(=O)C1CCC1	2%	4	7%	3%	8	-2%
CC(C)(C)OC(=O)NCCCCCNC(=O)c1[nH]cnc1C(=O)Nc1ccc(Cl)cc1	u	38	18µM*	u	u	u
COc1cc(N2C(=O)C=CC2=O)c(OC)cc1Cl	u	27	-91%	18µM*	u	11µM*
